# Results taken from ChEMBL document CHEMBL3988442, “University of Dundee, Small-Polar-MMV Screening Library” (2021).
# In all, about 48,000 compounds went through this assay and about 13,000 (27%) showed an effect of 50% or more. The list shows a part of the results.
# Test system: Wolbachia pipientis
# Test: Anti-Wolbachia Cell-Based Screen
# Type: functional
# Set-up: scale not given: in the data most compounds retested in dose-response had high values
# Settings: 5 µM
row,SMILES,Percent Effect [%]
1,CCC(C)NC(=O)c1coc(COc2cccc(F)c2)n1 (stereo unspecified),-23.89
2,COCc1nc2n(n1)CCCC2Nc1nc(C(C)C)ns1 (stereo unspecified),-13.74
3,CSCc1noc(Cn2ncn3cccc3c2=O)n1,40.19
4,Cn1cc(Cl)c(C(=O)N2CCC(N3CCc4ccccc4C3)CC2)n1,3.443
5,O=C(NCCc1ccccn1)NC1CCN(c2ccccc2)C1=O (stereo unspecified),10.23
6,CCc1[nH]ncc1C(=O)N1CCN(c2nccc(OC)n2)CC1,-7.097
7,CCOc1ccccc1C(=O)N1CCn2c(nnc2C(F)(F)F)C1,-4.293
8,COC(=O)C(NC(=O)CCOC(C)C)c1cc(F)ccc1F (stereo unspecified),85.02
9,COC(=O)C1CCN(C(=O)c2cc(Br)ccc2-n2cnnn2)CC1,122.5
10,Cn1cc(-c2csc(N3CCCCCC3)n2)cn1,-2.114
11,CS(=O)(=O)N1C[C@@H]2CC[C@H](C1)N(C(=O)Cn1nc3ccccc3n1)C2,3.871
12,CCCc1cc(C(=O)N2C[C@H](O)[C@@H](N3CCCC3)C2)ccn1,-25.18
13,Cl.O=C([C@H]1CCCO1)N1CCC2(CC1)CNCc1ccccc12,-10.28
14,CN1CCOC(CNCc2nc(-c3cccnc3)no2)C1 (stereo unspecified),17.39
15,CNC(=O)N1CC[C@@H]2CN(Cc3cccc(OC)c3)S(=O)(=O)[C@@H]2CC1,89.38
16,CC(C)NC1CCc2c(ccc(=O)n2CCN(C)C)C1.O=C(O)C(F)(F)F.O=C(O)C(F)(F)F (stereo unspecified),8.884
17,CN(C)C(=O)Cc1ccc(NCc2nccn2C)cc1,-22.63
18,CN1CCC(c2cccc(NCc3ccncc3)n2)CC1,80.62
19,O=C([C@H]1C[C@H]2OCC[C@H]2N(C(=O)c2cnccn2)C1)N1CCCCO1,-3.887
20,COCCCNC(=O)Cc1nc(-c2ccncc2)n[nH]1,100.9
21,Cc1ccc(NC(=O)c2ccc(N3CCCCC3)nn2)c(Cl)c1,-6.125
22,CN1C(=O)C(c2ccccc2)CC12CCN(CCO)CC2.O=C(O)C(F)(F)F (stereo unspecified),95.45

row,SMILES,Percent Effect [%]
1,O=C(O)C(F)(F)F.c1nc2c(c(C3CC3)n1)CCN(Cc1ccc3c(c1)OCO3)CC2,-14.88
2,COc1cc(N2CCC3(CC2)CN(S(C)(=O)=O)c2ccccc23)ncn1,110.7
3,CCN1CCCN(c2ncccc2C(=O)N2CCCCC2)CC1,-13.17
4,O=C(NC[C@H]1CCCC[C@H]1O)c1cccc2[nH]c(-c3ccco3)nc12,127.5
5,COc1ncc(C2(O)CCN(Cc3ccc(F)c(F)c3)CC2)c(OC)n1.Cl,122.5
6,COc1ccc(Cl)cc1CNC(=O)CN1CCC2(CCOC2)C1 (stereo unspecified),5.478
7,O=C(NC1CC1)C1CCCN(c2cc(-n3cncn3)ncn2)C1 (stereo unspecified),-0.5146
8,COc1ccc(OCc2nccc(-c3cc(C(=O)O)ccn3)n2)cc1,-32.77
9,CCC(CC)(CNC(=O)OC(C)(C)C)NC(=O)C1CC1,0.8539
10,Cc1cc(NCC2(O)CCOCC2)nc2ccccc12,15.38
11,Cc1occc1C(=O)NC1CCN(C(=O)Nc2cccnc2)CC1,26.57
12,COc1ncccc1C(=O)NCC(C)Oc1cccnc1 (stereo unspecified),-11.32
13,Cn1c(CN2CCN(CC3CCCO3)CC2)nc2ccccc21 (stereo unspecified),-23.45
14,CNc1cc2c(nn1)CCN(C(=O)c1ccc(-n3cccn3)nc1)C2,108.2
15,COc1ccc(F)cc1S(=O)(=O)NCC(c1cccn1C)N(C)C (stereo unspecified),-20.36
16,CCc1cnccc1C(=O)NC1CCN(Cc2ccccc2F)CC1,94.68
17,O=C1CCN(C(=O)C2(c3ccc(Br)cc3)CC2)CCN1,3.303
18,CN(C)CCC1CCN(Cc2ccn(C)c(=O)c2)CC1,112.8
19,O=C([C@H]1C[C@H]2OCC[C@H]2N(CC2CC2)C1)N1CCCC1,-0.02998
20,O=C(O)C(=O)O.c1ccc2c(c1)SCCC2NCc1ccc(N2CCOCC2)cc1 (stereo unspecified),-0.4171
21,Cc1ccc(CN(C(=O)C(C)S(C)(=O)=O)C2CC2)cc1C (stereo unspecified),-15.47
22,CN(C)c1ccnc(C2CCCN2)n1.Cl (stereo unspecified),126.4

row,SMILES,Percent Effect [%]
1,CC(c1cccc(Cl)c1)N1CCN(S(C)(=O)=O)CC1 (stereo unspecified),0.53
2,CN(C(=O)CN(Cc1cccc(O)c1)C1CCC(O)CC1)C1CC1 (stereo unspecified),2.382
3,NC(=O)c1cccc2nc([C@H]3CCN(Cc4ccccn4)C3)[nH]c12,-3.203
4,Cc1sc2nc(CCN)nc(N3CCC(N4CCCC4)CC3)c2c1C,-8.408
5,c1cc(-c2cnccn2)cc(-c2ccn(CCN3CCCC3)n2)c1,1.985
6,NC(=O)c1ccnc(N2CCN(Cc3ccc(F)cc3Cl)CC2)c1,9.794
7,CCN1CCC2(CC1)CC(NC(=O)c1csnn1)c1ccccc1O2.O=C(O)C(F)(F)F (stereo unspecified),-74.83
8,O=C(c1cn(CCN2CCCCC2)nn1)N1CCCO1,-7.456
9,O=C(Cc1cccs1)NCC1COCc2c(-c3ccoc3)nnn2C1 (stereo unspecified),-2.287
10,CCN(C(=O)Cc1ccc(NCc2ncc[nH]2)cc1)c1ccccc1,-2.92
11,CCCS(=O)(=O)N1CCN(C(=O)CO)CC1,9.785
12,COc1ccc(OCc2nc(C(=O)N3CCCNC(=O)C3)co2)cc1,-7.469
13,CCC1CN(C(=O)c2ccccc2C(C)=O)CCN1C(C)C (stereo unspecified),1.877
14,O=C(NCCn1nc(-n2cncn2)ccc1=O)c1ccccc1Br,41.16
15,O=C(NCc1ccco1)[C@H]1C[C@H]2OCC[C@H]2N(C(=O)c2ccncc2)C1.O=C(O)C(F)(F)F,-2.028
16,N#Cc1cccc(CN2Cc3nccn3CC(CN3CCCC3)C2)c1.O=C(O)C(F)(F)F.O=C(O)C(F)(F)F (stereo unspecified),90.25
17,N#CCCN1CCN(S(=O)(=O)c2ccc(Cl)s2)CC1,101.8
18,CC(=O)N1N=C(c2cccs2)OC1C(=O)Nc1ccccc1 (stereo unspecified),103.8
19,Cc1nccc(CN2CCC(c3nnsc3S(C)(=O)=O)CC2)n1,2.937
20,CN(C)CCN1Cc2ncn(C)c2C(COCC(=O)N(C)C)C1 (stereo unspecified),87.7
21,COCCN1CC[C@H]2CN(c3cc(OC)ncn3)C[C@@H]2C1=O.O=C(O)C(F)(F)F,-11.01
22,CC(=O)N1CCCC(c2cccc(-n3ccnc3)n2)C1 (stereo unspecified),108.7

row,SMILES,Percent Effect [%]
1,c1cnc(N2CCCC(c3cncc(-n4ccnc4)n3)C2)nc1 (stereo unspecified),115.9
2,O=C(CCc1ccccn1)N1CCCC(n2cncn2)C1 (stereo unspecified),108
3,CC(C)Sc1nnc(CCNC(=O)OC(C)(C)C)o1,12.98
4,CCOC(=O)N1CC(=O)N(Cc2cccc(OC)c2OC)CC(O)C1 (stereo unspecified),107.9
5,Cc1ccn(-c2ccccc2NCc2cscn2)n1,-9.752
6,CCc1nc(C2CCCN(C(=O)c3cccc4c3ccn4C)C2)no1 (stereo unspecified),-5.539
7,Cc1cc2n(n1)CC(CNC1CCN(C(=O)C3CC3)CC1)CN2 (stereo unspecified),1.236
8,Cn1ncc2c1C(COCC1CC1)CN(CC1CC1)C2 (stereo unspecified),3.494
9,CN1CCCC(c2nnc3n2CCN(S(=O)(=O)c2ccccc2Cl)C3)C1 (stereo unspecified),97.31
10,CC(C)CCC(=O)N1CCN(c2ncnc3nc(N)ccc23)CC1,-4.213
11,O=C(NC1CC1)[C@H]1C[C@H]2OCC[C@H]2N(Cc2ccc(F)cc2)C1.O=C(O)C(F)(F)F,-3.794
12,CS(=O)(=O)NCCc1cccc2cccnc12,-14.96
13,CCNC(c1ccc(CC)cc1)c1cccnc1 (stereo unspecified),93.88
14,CCN(CC)c1ccc2ccc(C(=O)N3CCCCO3)cn12.O=C(O)C(F)(F)F,-8.466
15,O=C(O)C(F)(F)F.O=C1CC2(CCCCN2C(=O)c2ccco2)CN1c1cccnc1 (stereo unspecified),3.429
16,CN(Cc1ccccc1)CC(O)Cn1cnc2ccccc2c1=O (stereo unspecified),5.606
17,CNS(=O)(=O)c1cccc(C(C)NCc2ccccc2OC)c1 (stereo unspecified),-4.064
18,CCc1nc(C)c(C2CC(=O)Nc3c2c(C(C)(C)C)nn3C)[nH]1 (stereo unspecified),-1.206
19,Cn1cc(C2CC(=O)NC23CCN(Cc2cccc(F)c2)CC3)cn1.O=C(O)C(F)(F)F (stereo unspecified),101.2
20,COCC(O)CN(C)C(=O)c1cccc(-c2csc(C)n2)c1 (stereo unspecified),-1.754
